The text below walks through data of the supplement of paper PMC6555819.

Holding throughout (assay): PBM binding z-score (relative to random genomic background probes); higher = stronger binding; sequences stand for … in GC…GCGATTGACAGCGTAGAATGAAGG
Assay [1] has as its system FXR:RXRa (NR concentration 270 nM, RXRa partner concentration 90 nM). An outline of the steps: (§1)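 Binding z-scores take random background probes as their reference. They come from custom Agilent 4×180K protein-binding microarrays incubated 1 h with ligand-free nuclear receptor dimers, with antibodies against each partner (one per run) detecting binding. Scanned fluorescence was regression-normalized.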

The subject of assay [2] is LXRa:RXRa (NR concentration 270 nM, RXRa partner concentration 90 nM). An outline of the steps: as §1
For assay [3], the system named is LXRa homodimer (NR concentration 270 nM). An outline of the steps: as §1
The test system of assay [4] is LXRb:RXRa (NR concentration 270 nM, RXRa partner concentration 90 nM). Put shortly:
as §1

Assay [5] deals with LXRb homodimer (NR concentration 270 nM). Put shortly: as §1
Assay [6] concerns PPARa:RXRa (NR concentration 270 nM, RXRa partner concentration 90 nM). An outline of the steps: as §1
The subject of assay [7] is PPARg:RXRa (NR concentration 180 nM, RXRa partner concentration 90 nM). Put shortly:
as §1

Assay [8] deals with PPARg:RXRa 270nM:90nM, anti-RXR (NR concentration 270 nM, RXRa partner concentration 90 nM). An outline of the steps: as §1
Assay [9] deals with PPARg:RXRa 30nM:10nM, anti-RXR (NR concentration 30 nM, RXRa partner concentration 10 nM). An outline of the steps:
as §1

For assay [10], the system named is PPARg:RXRa 90nM:30nM, anti-RXR (NR concentration 90 nM, RXRa partner concentration 30 nM). Put shortly: as §1
Assay [11] deals with PPARg:RXRa DBDmut IVT, anti-RXR (DBD mutation: RXRa K156A/R161A, NR concentration 270 nM, RXRa partner concentration 90 nM). Put shortly:
as §1

The test system of assay [12] is PPARg:RXRa IVT, anti-PPARg (NR concentration 270 nM, RXRa partner concentration 90 nM). Put shortly: as §1
The subject of assay [13] is PPARg DBDmut:RXRa IVT, anti-PPARg (DBD mutation: PPARg1 K132A/R137A, NR concentration 270 nM, RXRa partner concentration 90 nM). An outline of the steps: as §1
Assay [14] deals with PPARg DBDmut IVT, anti-PPARg (DBD mutation: PPARg1 K132A/R137A, NR concentration 270 nM). Put shortly: as §1
For assay [15], the system named is PPARg homodimer (NR concentration 180 nM). Put shortly: as §1
Assay [16] has as its system PXR:RXRa (NR concentration 270 nM, RXRa partner concentration 90 nM). An outline of the steps: as §1
For assay [17], the system named is PXR homodimer (NR concentration 270 nM). Put shortly: as §1
Assay [18] has as its system RARa:RXR (NR concentration 270 nM, RXRa partner concentration 90 nM). An outline of the steps: as §1
Assay [19] has as its system RARa homodimer (NR concentration 270 nM). An outline of the steps: as §1
Assay [20] has as its system RARb:RXRa (NR concentration 270 nM, RXRa partner concentration 90 nM). An outline of the steps: as §1

Regarding GTACCAAAGTGAATAGGTCGTTGATGAGTAGGCG, the PBM binding z-score in assay [1] was -0.437; in [2], -0.179; in assay [3] it was 0.178; in assay [4] it was -0.156; in [5], -0.573; in assay [6] it was 0.468. Moreover, the PBM binding z-score was 0.56 in assay [7]; 0.234 in [8]; 0.0456 in assay [9]; -0.0827 in assay [10]; -0.402 in assay [11]; -0.0847 in assay [12]. The PBM binding z-score was 0.259 in assay [13]; -0.53 in [14]; 0.312 in assay [15]; -0.00367 in [16]; -0.196 in [17]; 0.176 in assay [18]. Besides, the values for the PBM binding z-score in assay [19] and in [20] were 0.281 and 0.279, respectively.

For CGTCCAAGGTCAGAGAGGTAAGTGAATGCCGAGT, the PBM binding z-score is 4.98 in [1]; 3.18 in [2]; 0.174 in [3]; 2.39 in assay [4]; -0.0952 in assay [5]; 3.93 in assay [6]. Moreover, the PBM binding z-score in [7] was 2.19; in [8], 2.66; in assay [9] it was 0.414; in assay [10] it was 1.42; in [11], 2.46; in assay [12] it was 2.1. The PBM binding z-score in [13] was -0.583; in [14] it was -0.788; in assay [15], 1.67; in [16], 2.89; in assay [17], 1.46; in assay [18], 3.24. In addition, the PBM binding z-score in assay [19] came to 0.288; in [20], 4.67.

Turning to TGAATGAGGTTAAAGACCAGGGAACGTGGCGTCG, the PBM binding z-score in assay [1] was 2.78; in assay [2], 2.16; in assay [3], -0.15; in [4] it was 1.26; in assay [5] it was 0.1; in [6], 3.51. Also, the PBM binding z-score turned out to be 3.08 in assay [7]; 4.46 in assay [8]; 2.42 in assay [9]; 4.02 in assay [10]; 1.75 in assay [11]; 2.7 in [12]. In addition, the PBM binding z-score in assay [13] was 1.19; in assay [14], 0.401; in [15], 0.683; in [16], 1.08; in [17], -0.0383; in [18], 2.17. The PBM binding z-score is 0.0679 in assay [19] and 1.84 in [20].

In the case of GCGAATGGGGCATCAGCAGGTTACCATAACTTAA, the PBM binding z-score is -0.164 in assay [1]; -0.221 in [2]; -0.232 in [3]; 0.924 in assay [4]; -0.446 in assay [5]; 0.796 in assay [6]. For the same sequence, the PBM binding z-score in [7] was 0.281; in [8], -0.0121; in [9], -0.215; in assay [10], -0.384; in assay [11] it was 0.757; in assay [12], 0.63. Further, the PBM binding z-score in [13] was -0.741; in assay [14], -0.65; in [15] it was 0.165; in assay [16] it was 0.102; in assay [17], -0.437; in assay [18], 0.532. Also, the PBM binding z-score was -0.444 in assay [19] and 0.614 in assay [20].

In the case of GGAACGAGGGCAATGTTGATAGCATCTGTCGACG, the PBM binding z-score in assay [1] is 0.66; in assay [2] it was 0.337; in assay [3], -0.33; in [4] it was 0.395; in assay [5], -0.557; in assay [6], 1.66. Further, the PBM binding z-score turned out to be 1.4 in [7]; 1.49 in assay [8]; 0.128 in assay [9]; 0.931 in assay [10]; 3.67 in assay [11]; 2.77 in [12]. Also, the PBM binding z-score was 0.286 in [13]; -0.167 in assay [14]; 0.467 in [15]; 0.63 in [16]; 0.108 in assay [17]; 0.572 in [18]. Besides, the figures for the PBM binding z-score in assay [19] and in assay [20] were -0.191 and 2.13, respectively.

Take TCCTATAGGTAAACAGGTGAAAGTCCGTAAGTTA: the PBM binding z-score in [1] is 0.613; in assay [2], 0.51; in [3], 0.24; in assay [4], 0.845; in assay [5], -0.235; in [6] it was 2.07. The PBM binding z-score in assay [7] was 1.63; in [8], 2.96; in [9] it was 3.27; in assay [10], 3.17; in [11] it was 3.29; in assay [12], 3.06. The PBM binding z-score in [13] is 0.2; in assay [14], 0.663; in assay [15] it was 0.672; in assay [16], 0.638; in [17] it was 0.0288; in assay [18], 0.69. Also, the PBM binding z-score in [19] came to 0.325; in assay [20], 0.692.

Turning to CCTACTGGGCCAAAGGTCATTGAATCCAATGCTC, the PBM binding z-score in [1] is 4.76; in assay [2], 5.09; in assay [3] it was 3.62; in assay [4], 4.91; in [5], 0.849; in assay [6], 6.45. The PBM binding z-score was determined as 11.2 in assay [7]; 9.74 in assay [8]; 10.1 in assay [9]; 10.8 in [10]; 5.12 in assay [11]; 6.72 in assay [12]. Further, the PBM binding z-score in [13] was -0.082; in assay [14], 0.0276; in assay [15] it was 3.57; in assay [16], 5.26; in [17], 1.68; in [18] it was 5.79. In addition, the PBM binding z-score worked out at 0.758 in assay [19] and 4.52 in [20].
